Results filed as inconclusive are left out. Calls of active or inactive are those of the source. Calls follow the shape of the dose curve; as a rule, active = well fitted inhibition curve with a large enough effect; inconclusive = small, poorly fitted or top-dose-only effect; inactive = flat fitted curve, though single readings scatter.
Experiments:
Experiment in all cases: Cytotoxic Profiling of Annotated Libraries Using Quantitative High-Throughput Screening (AID 1296008); also: nearly all actives have a fitted effect of over 60% in size
Conditions in all cases: Five cell lines viability, CellTiter-Glo ATP luminescence, 48-72 h; max response: active compounds read low
CRL-7250 = normal cell line; tested on: CRL-7250
Method in brief: (§1)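 Cells exposed to compounds for 48 or 72 hr at 37 degrees Celsius. Viability read as ATP-coupled luminescence with CellTiter-Glo after 10 min at room temperature.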

HEK293 = tested on: HEK293
Method in brief: as §1

HaCat = tested on: HaCat
Method in brief: as §1

KB-3-1 = tested on: KB-3-1
Method in brief: as §1
% is scaled to controls: 0 for no effect and ±100 for the full control effect; potency is read from the fitted curve at half-maximal effect.

Cc1c(C(=O)N2CCOc3ccc(-c4ccc(N)nc4)cc3C2)ccc(S(C)(=O)=O)c1F
inactive: max response (HaCat) 2.5%
active: Potency (CRL-7250) 4.61 µM | Potency (HEK293) 5.8 µM | Potency (KB-3-1) 7.31 µM

CC12CCC(C(OC3OC(COC4OCC(O)(CO)C4O)C(O)C(O)C3O)C1)C(C)(C)O2 (stereo unspecified)
inactive: max response (CRL-7250) 2.4% | max response (HEK293) -9.12% | max response (HaCat) -11.8% | max response (KB-3-1) 1.72%

C=CC(C)(C)c1[nH]c2ccccc2c1C[C@@H]1NC(=O)[C@H](Cc2c[nH]c3ccccc23)NC1=O
inactive: max response (CRL-7250) 3.43% | max response (HEK293) -1.95% | max response (HaCat) -3.54% | max response (KB-3-1) 3.66%

CC12CCC3c4ccc(OC5OC(C(=O)O)C(O)C(O)C5O)cc4CCC3C1CCC2O (stereo unspecified)
inactive: outcome (CRL-7250) | max response (HEK293) 3.31% | max response (HaCat) 0.389% | outcome (KB-3-1)

OC[C@H]1O[C@@H](OC(CCCCc2ccc(O)cc2)CCc2ccc(O)cc2)[C@H](O)[C@@H](O)[C@@H]1O (stereo partly specified)
inactive: max response (CRL-7250) -35.2% | max response (HEK293) -49.4% | max response (HaCat) -20.5% | outcome (KB-3-1)

O=C(OCC1=CC(O)C2C=CO[C@@H](O[C@@H]3O[C@H](CO)[C@@H](O)[C@H](O)[C@H]3O)C12)c1ccccc1 (stereo partly specified)
inactive: max response (CRL-7250) -3.02% | max response (HEK293) -4.16% | max response (HaCat) 1.81% | max response (KB-3-1) 2.99%

CC/C=C\CC1C(=O)C=CC1(CCCCCCCC(=O)O)OC(C)=O (stereo unspecified)
inactive: max response (CRL-7250) -0.322% | max response (HEK293) 2.73% | max response (HaCat) 3.46% | outcome (KB-3-1)

C=C1CCC2C(C)(C)C(O)CCC2(C)C1CCC(C)CCOC(C)=O (stereo unspecified)
inactive: outcome (CRL-7250) | max response (HEK293) -19.2% | max response (HaCat) -5.36% | max response (KB-3-1) 3.19%

CC1=C(CCC(C)O[C@@H]2O[C@H](CO)[C@@H](O)[C@H](O)[C@H]2O)C(C)(C)CCC1=O (stereo partly specified)
inactive: max response (CRL-7250) -22.3% | max response (HEK293) 4.11% | max response (HaCat) -0.525% | max response (KB-3-1) 8.72%

O=S(=O)(c1ccccc1)c1cnc2c(N3CCNCC3)cccc2c1
inactive: max response (CRL-7250) 1.33% | max response (HEK293) -8.82% | outcome (HaCat) | max response (KB-3-1) 0.14%

CC(NC(=O)CCc1nc2ccccc2c(=O)[nH]1)c1ccccc1 (stereo unspecified)
inactive: max response (CRL-7250) -18.4% | max response (HEK293) -0.47% | max response (HaCat) -2.07% | max response (KB-3-1) -4.27%

COc1ccc(/C=C/C(=O)O[C@H]2[C@H](O[C@H]3[C@@H]4C=CO[C@@H](O[C@@H]5O[C@H](CO)[C@@H](O)[C@H](O)[C@H]5O)[C@@H]4[C@@]4(CO)O[C@@H]34)O[C@@H](C)[C@H](O)[C@H]2OC(C)=O)cc1
inactive: max response (CRL-7250) 3.12% | max response (HEK293) -1.88% | max response (HaCat) 2.92% | max response (KB-3-1) 4.98%

CC1=CC(=O)C2(OC3OC(C)C(O)C(OC(=O)/C=C/c4ccccc4)C3O)C=COC(OC3OC(CO)C(O)C(O)C3O)C12 (stereo unspecified)
inactive: max response (CRL-7250) -3.56% | max response (HEK293) -0.0394% | max response (HaCat) 2.65% | max response (KB-3-1) 7.12%

O=C1N=C(N2CCOCC2)CN1c1ccc(Cl)cc1
inactive: max response (CRL-7250) -3.02% | max response (HEK293) -16.9% | max response (HaCat) -30.2% | max response (KB-3-1) 2.82%

C[C@@H]1O[C@@H](O[C@H]2[C@@H]3C=CO[C@@H](O[C@@H]4O[C@H](CO)[C@@H](O)[C@H](O)[C@H]4O)[C@@H]3[C@@]3(CO)O[C@@H]23)[C@H](OC(=O)/C=C/c2ccc(O)c(O)c2)[C@H](O)[C@H]1O
inactive: outcome (CRL-7250) | max response (HEK293) -5.61% | max response (HaCat) 1.24% | max response (KB-3-1) 6.2%

O=C(O)c1cc2cccc([N+](=O)[O-])c2[nH]1
inactive: max response (CRL-7250) -12.6% | max response (HEK293) 2.87% | max response (HaCat) -11.1% | max response (KB-3-1) 5.58%

COc1cc(C(=O)OC[C@@]2(O)CO[C@@H](O[C@H]3[C@H](Oc4ccc(C(=O)O)cc4OC)O[C@H](CO)[C@@H](O)[C@@H]3O)[C@@H]2O)ccc1O
inactive: max response (CRL-7250) -0.15% | max response (HEK293) -19.1% | max response (HaCat) 1.78% | outcome (KB-3-1)

C[C@@H]1C(=O)O[C@H]2C[C@]34[C@H]5C[C@@H](C(C)(C)C)[C@]36[C@@H](OC(=O)[C@H]6O)O[C@]4(C(=O)O5)[C@]21O
inactive: max response (CRL-7250) -0.0261% | max response (HEK293) -44.8% | max response (HaCat) 3.22% | max response (KB-3-1) -3.28%

CC(=O)O[C@@H](CO[C@@H]1O[C@H](CO)[C@H](O)[C@H](O)[C@H]1O)[C@]1(C)C=C2CC[C@@H]3C(C)(C)[C@@H](O)CC[C@@]3(C)[C@@H]2CC1
inactive: max response (CRL-7250) -3.06% | max response (HEK293) -1.31% | max response (HaCat) 2.2% | max response (KB-3-1) 2.92%
